Results from PubChem BioAssay (Tox21).
Inconclusive results are not listed. A number with no mark means an inactive call. Activity calls are given as the source filed them. Unless noted, calls come from the whole dose curve; as a rule, active = well fitted cell-killing curve with a large enough effect in the repeat runs; inconclusive = weak or mixed curves, or effect the other way; inactive = no such curve, though single readings can be large or run the other way.

Experiment: qHTS assay for small molecule activators of the heat shock response signaling pathway - cell viability counter screen (AID 743209); note: nearly all actives have a fitted effect of over 50% in size; note: potency is the fitted concentration of half-maximal effect
Conditions: HSE-bla HeLa viability, CellTiter-Glo luminescence, 5 h; series mostly up to 62.6 µM; activity change, negative = cytotoxicity: at the top concentration
How it was run: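 CellSensor HSE-bla HeLa cells, plated overnight at 37 C/5% CO2, were exposed to compounds in DMSO for 5 h at 37 C. Viability was then read in the same wells by CellTiter-Glo luminescence after 30 min at room temperature.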
% is set by controls: 0 for no effect and ±100 for the full control effect.

SMILES	Potency	activity change, negative = cytotoxicity
Fc1ccc(C(c2ccc(F)cc2)N2CCNCC2)cc1	15 µM (active)	
O=C1NC(=O)[C@@H]2CC=CC[C@H]12		1.64%
CN(C)C(=O)COC(=O)Cc1ccc(OC(=O)c2ccc(N=C(N)N)cc2)cc1		-10.3%
CN(C)CCN1CCN(c2cccc(Cl)c2)C1=O		1.22%
O=c1c(O)c(-c2ccc(O)cc2O)oc2cc(O)cc(O)c12		3.93%
CCC(=O)C(=O)CC		-9.34% [at 81.1 µM]
Cc1ccc(O)c(N)c1		-9.94%
O=S(=O)(O)c1ccc(Nc2nc(Nc3ccc(/C=C/c4ccc(Nc5nc(Nc6ccc(S(=O)(=O)O)cc6)nc(N(CCO)CCO)n5)cc4S(=O)(=O)O)c(S(=O)(=O)O)c3)nc(N(CCO)CCO)n2)cc1		3.93%
Nc1ccc(NCCO)c([N+](=O)[O-])c1		0.252%
Cc1ccc(O)c(O)c1		-10.1%
Cc1c(N)cccc1C(F)(F)F		-1.45%
CCC(C)[O-].CCC(C)[O-].CCOC(=O)/C=C(/C)[O-].[Al+3]		3.71%
CCCc1ccc(OCC(=O)N2CCN(C(=O)COc3ccc(CCC)cc3OC)CC2)c(OC)c1		9.27%
CCCCCCC1CCCC(=O)O1 (centres undefined)		13.3%
O=C(O)Cc1ccc2c(c1)C(=O)c1ccccc1CO2		13.6%
O=c1oc2cc(O)ccc2c2oc3cc(O)ccc3c12		-2.61%
COc1cc2nc(N3CCN(C(=O)c4ccco4)CC3)nc(N)c2cc1OC		2.42% [at 29.1 µM]

SMILES	Potency	activity change, negative = cytotoxicity
O=S(=O)(O)c1ccccc1/C=C/c1ccc(-c2ccc(/C=C/c3ccccc3S(=O)(=O)O)cc2)cc1		8.26%
C#Cc1ccc(-c2ccccc2F)cc1		-11.1%
COc1cccc(OC)c1C(=O)O		-13.3%
[Cu+]		-3.33%
Cc1cc(-n2nc3ccc(Cl)cc3n2)c(O)c(C(C)(C)C)c1		-5.05%
OCCN1CCN(CCCN2c3ccccc3Sc3ccc(C(F)(F)F)cc32)CC1		-5.58%
CNC(=O)c1ccccc1Sc1ccc2c(/C=C/c3ccccn3)n[nH]c2c1		-16%
Cc1cccc(C)c1NC(=O)c1ccc(N)cc1		-6.07%
c1ccc(C(O[C@@H]2CCCN(CCc3ccc4c(c3)OCO4)C2)c2ccccc2)cc1		-8.74%
CC(C)=CCC1=C(O)c2ccccc2C(=O)C1=O		-16.4%
CN1CCC[C@@H]1CCO[C@](C)(c1ccccc1)c1ccc(Cl)cc1		-1.73%
CCCC(=O)OCOC(=O)C1=C(C)NC(C)=C(C(=O)OC)C1c1cccc(Cl)c1Cl (centres undefined)		6.63%
CC(C)=CCNc1ncnc2c1ncn2[C@@H]1O[C@H](CO)[C@@H](O)[C@H]1O	13.3 µM (active)	
CN(C)[C@@H](CCOc1cccc2ccccc12)c1ccccc1		-3.47%
CC/C=C\CCCCCO		-7.82%
CN1CCN(Cc2cc(-c3ccc4[nH]c(=O)oc4c3)co2)[C@@H](c2ccc(F)cc2)C1		-1.26%
CCOC(=O)c1ccc(C2CCC(NC[C@H](O)COc3ccc(O)c(NS(C)(=O)=O)c3)CC2)cc1 (some centres undefined)		-15.7%

Experiment: qHTS assay for small molecule activators of the heat shock response signaling pathway (AID 743210; active = well fitted activation curve with a large enough effect in the signal ratio in the repeat runs, with a control signal flat, not every such curve was filed as active; the % refers to the signal ratio;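 note: HeLa cells with beta-lactamase reporter driven by heat shock elements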)
Conditions: HeLa HSE-bla reporter, beta-lactamase ratio, 5 h; series mostly up to 62.6 µM; activation: at the top concentration
How it was run: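 Quantitative high-throughput format using an engineered HeLa line in which heat shock response elements drive beta-lactamase; after 5 h with compound, cells received a B/G FRET substrate and fluorescence was read.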

SMILES	activation
O=C1NC(=O)[C@@H]2CC=CC[C@H]12	-0.657%
CN(C)C(=O)COC(=O)Cc1ccc(OC(=O)c2ccc(N=C(N)N)cc2)cc1	-1.42%
CN(C)CCN1CCN(c2cccc(Cl)c2)C1=O	-0.495%
CCC(=O)C(=O)CC	0.153% [at 81.1 µM]
Nc1ccc(NCCO)c([N+](=O)[O-])c1	-0.4%
Cc1c(N)cccc1C(F)(F)F	0.29%
CCC(C)[O-].CCC(C)[O-].CCOC(=O)/C=C(/C)[O-].[Al+3]	-1.9%
Cc1nc(-c2ccc(Cl)cc2)oc1COC(C)(C)C(=O)O	-2.69%
CCCc1ccc(OCC(=O)N2CCN(C(=O)COc3ccc(CCC)cc3OC)CC2)c(OC)c1	-0.171%
CCCCCCC1CCCC(=O)O1 (centres undefined)	-1.7%
O=C(O)Cc1ccc2c(c1)C(=O)c1ccccc1CO2	-0.06%
COc1cc2nc(N3CCN(C(=O)c4ccco4)CC3)nc(N)c2cc1OC	-0.607% [at 29.1 µM]
C#Cc1ccc(-c2ccccc2F)cc1	2.27%
COc1cccc(OC)c1C(=O)O	-0.637%
Cc1cc(-n2nc3ccc(Cl)cc3n2)c(O)c(C(C)(C)C)c1	2.71%
OCCN1CCN(CCCN2c3ccccc3Sc3ccc(C(F)(F)F)cc32)CC1	1.6%
CNC(=O)c1ccccc1Sc1ccc2c(/C=C/c3ccccn3)n[nH]c2c1	3.98%
Cc1cccc(C)c1NC(=O)c1ccc(N)cc1	-0.394%
CCN(CC)C(=O)c1cc(S(=O)(=O)Cc2ccccc2)c(N2CCC(c3ccccc3)CC2)cc1N(CC)CCN(C)C	-1.3% [at 29.1 µM]
CC(C)=CCC1=C(O)c2ccccc2C(=O)C1=O	-1.71%
CN1CCC[C@@H]1CCO[C@](C)(c1ccccc1)c1ccc(Cl)cc1	-0.0291%
CCCC(=O)OCOC(=O)C1=C(C)NC(C)=C(C(=O)OC)C1c1cccc(Cl)c1Cl (centres undefined)	-1.17%
CC(C)=CCNc1ncnc2c1ncn2[C@@H]1O[C@H](CO)[C@@H](O)[C@H]1O	2.38%
CC/C=C\CCCCCO	-0.168%
CCOC(=O)c1ccc(C2CCC(NC[C@H](O)COc3ccc(O)c(NS(C)(=O)=O)c3)CC2)cc1 (some centres undefined)	1.09%
